This is an account of results in PubChem BioAssay AID504834 (National Center for Advancing Translational Sciences (NCATS), 2011).

In all, about 320,000 compounds went through this assay and about 22,000 (6.9%) were called active. Another 27% or so got no clear call; they are omitted. The sample holds actives, similar compounds and a random draw of the others, so the mix is not that of the screen. A number with no mark means an inactive call. Calls come from the whole dose curve; as a rule, active = well fitted inhibition curve with a large enough effect; inconclusive = small, poorly fitted or top-dose-only effect, or another doubt; inactive = no such curve, though single readings can be large or run the other way.
% is set by controls: 0 for no effect and ±100 for the full control effect; potency is the fitted concentration of half-maximal effect.

The nature of the test: Primary qHTS for delayed death inhibitors of the malarial parasite plastid, 96 hour incubation. Conditions: P. falciparum luciferase reporter growth; series mostly up to 28.7 µM; activity change, negative = inhibition: at the top concentration. The text has this:
The goal of this screen is to discover new antimalarial compounds that act by inhibiting the development of the apicoplast in the malarial parasite Plasmodium falciparum. The biochemical processes that make this organelle essential for erythrocytic stage parasites are not well understood. However, antibiotics such as azithromycin and tetracycline, which target the apicoplast translational machinery, have a potent antimalarial effect.
We have developed a cell-based assay that measures parasite growth based on the expression of an integrated copy of a firefly luciferase reporter. To detect small molecules that cause this "delayed death" phenotype, erythrocytes infected with the luciferase-expressing parasites were incubated with compounds for either one or two generations, corresponding to 48 and 96 hours, respectively. Compounds that inhibit parasite growth in the second generation, but not the first, should be enriched in antimalarials that target the apicoplast. Growth inhibition is detected by a decrease in luciferase activity.
Assay Provider: David Fidock and Eric Ekland, Columbia University
Keywords: NIH Roadmap, MLPCN, MLI, MLSMR, qHTS, NCGC, qHTS, malaria, luciferase, viability
Four microliters of infected erythrocytes (2% hematocrit, 0.05% parasitemia final concentration) in culture medium were dispensed and the plates incubated for 96 hours at 37 C in 5% CO2. Two microliters of luciferase detection reagent was added and luminescence was detected by a ViewLux (PerkinElmer) reader.
Consider `COc1ccc2[nH]c3ccc(OC)cc3c2c1`, for which the “activity change, negative = inhibition” value was 3.15%.

Take `Cc1ccccc1NC(=O)Cc1nc(COC(=O)c2ccc(C(F)(F)F)cc2)cs1`: the “activity change, negative = inhibition” value is 19.2%.

Take `O=C(CN1CCN(S(=O)(=O)c2cccc(Cl)c2)CC1)N1CCCCC1`: the “activity change, negative = inhibition” value was -7.81%.

For the molecule `CC1=NN(C(N)=S)C(=O)C1N=Nc1cc(Cl)ccc1Cl` (configuration not stated), the “activity change, negative = inhibition” value was 16.9%.

Take `Cc1nc2ccc(S(=O)(=O)NCC(=O)O)cc2s1`: the Potency is 16.5 µM (active).

On to `COc1ccc([C@H]2CC(=O)C=C(/C=C/c3ccccc3)C2)cc1`, for which the “activity change, negative = inhibition” value is 39.1%.

As to `C#CCOCCOCCOCCNc1nc(N2CCN(C(=O)[C@H](CCC(=O)O)n3cc(C(N)CO)nn3)CC2)nc(N2CCN(C(=O)[C@H](CCCCN)n3cc(C(N)CC(C)C)nn3)CC2)n1` (some centres not stated), the “activity change, negative = inhibition” value was 79.2%.

Consider `CCCCOC(=O)Cn1c(=O)n(CC(=O)OCCCC)c2cc(C)ccc21`, for which the “activity change, negative = inhibition” value is -23.5%.

As for `C#CCOc1ccc(/C=C2/C(=O)ON=C2C)cc1OCC`, the “activity change, negative = inhibition” value is -7.81%.

`CC(C)CCN1CCN(Cc2ccc(C(F)(F)F)cc2)CC1CCO` (configuration not stated): the “activity change, negative = inhibition” value is -3.68%.

As to `Cc1ccc(-c2nc(C#N)c(NCCCn3ccnc3)o2)cc1`, the “activity change, negative = inhibition” value is 237%.

Take `O=C(CNC(=O)c1cccnc1)N/N=C/c1cc(Br)c(O)c(Br)c1`: the “activity change, negative = inhibition” value was 45%.

For `CCCCn1c(N)c(N2CCOCC2)c(=O)n(CC(=O)NCCc2ccccc2)c1=O`, the “activity change, negative = inhibition” value was 15.5%.

Turning to `COc1ccc(S(=O)(=O)NCC(=O)NCc2cc(=O)n(C)c(=O)n2C)cc1F`, the “activity change, negative = inhibition” value was 53.1%.

Regarding `CC(=O)Nc1cccc(Nc2nc(-c3cccs3)nc3ccccc23)c1`, the Potency was 9.28 µM (active).

Take `Cc1cccc(N2CCN(S(=O)(=O)c3ccc(-c4cc(C)no4)s3)CC2C)c1` (configuration not stated): the “activity change, negative = inhibition” value was 7.47%.

Consider `CSCCC(NC(=O)c1ccccc1)C(=O)N1CCCCCCC1` (configuration not stated), for which the “activity change, negative = inhibition” value was -26.5%.

Consider `COc1cccc(C(=O)Nc2nnc(S(=O)(=O)N3CCCCC3)s2)c1`, for which the “activity change, negative = inhibition” value is 39.1%.

On to `CCOC(=O)N1CCN(C(=O)c2ccc(CN(c3ccc(C)c(C)c3)S(C)(=O)=O)cc2)CC1`, for which the “activity change, negative = inhibition” value is -3.85%.

For `Fc1ccc2[nH]c3c(N4CCN(Cc5ccc6c(c5)OCO6)CC4)ncnc3c2c1`, the Potency was 2.62 µM (active).

Take `CCOC(=O)C1(S(=O)(=O)c2ccccc2)CCN(Cc2ccccc2)CC1`: the “activity change, negative = inhibition” value is -0.502%.

Consider `O=C1OC(/C=C/c2ccccc2)=NC/1=C/c1ccco1`, for which the “activity change, negative = inhibition” value is 41.8%.

As to `COc1ccc(CNC(=O)COC(=O)c2ccc(C)c(S(=O)(=O)N3CCOCC3)c2)cc1OC`, the “activity change, negative = inhibition” value was -27.4%.

In the case of `CCOc1ccc(N(CC)S(=O)(=O)c2cccc3nsnc23)cc1`, the Potency was 6.57 µM (active).

Consider `COc1ccc(CNC(=O)C(c2ccc(O)cc2)N(Cc2ccco2)C(=O)c2snc(C(N)=O)c2N)cc1` (configuration not stated), for which the “activity change, negative = inhibition” value is -9.26%.

In the case of `COc1ccccc1C(=O)NC(=O)COC(=O)c1ccco1`, the “activity change, negative = inhibition” value was 53.6%.

As for `CCNC(=O)CSc1nc(-c2ccccc2)cs1`, the “activity change, negative = inhibition” value was -65.4%.

For the molecule `CC(=O)c1ccc(NC(=O)Nc2ccc([N+](=O)[O-])cc2C)cc1`, the Potency was 9.28 µM (active).

Consider `O=C(O)COCC(=O)NCc1csc2ccc(Cl)cc12`, for which the “activity change, negative = inhibition” value is 5.36%.

Take `COc1ccc(OC)c(/C(C)=N\NC(=O)c2cc3cc(Cl)ccc3n2C)c1`: the “activity change, negative = inhibition” value was 0%.

On to `O=C(CN1CCCCCC1)Nc1ccc(Cl)cc1F`, for which the “activity change, negative = inhibition” value is 39.2%.

As for `O=C(CCS(=O)(=O)c1ccc2c(c1)NC(=O)CS2)NCc1ccccc1Cl`, the “activity change, negative = inhibition” value was 11.6%.

As for `Cn1c(=O)c2c(nc(SCC(=O)Nc3ccccc3N3CCCCC3)n2C)n(C)c1=O`, the “activity change, negative = inhibition” value was -18.4%.

Regarding `Cc1cc(C)cc(N(CC(=O)NC2CCCC2)C(=O)CCC(=O)Nc2cc(C)on2)c1`, the “activity change, negative = inhibition” value was -13.5%.

For the molecule `O=C(NC1CCCCC1)N1CCc2[nH]c3ccccc3c2C1`, the Potency was 8.28 µM (active).

`O=C(Nc1nnc(C2=COCCO2)o1)c1ccc([N+](=O)[O-])s1`: the Potency was 11.7 µM (active).

Take `COc1ccc(CCNC(=O)COC(=O)C2CC2C)cc1` (configuration not stated): the “activity change, negative = inhibition” value was -20.6%.

Regarding `O=C(N/N=C\C1CC=CCC1)c1ccc(Br)o1` (configuration not stated), the “activity change, negative = inhibition” value is 2.65%.

As for `O=C(NCCc1ccc(F)cc1)c1ccc2nccnc2c1`, the “activity change, negative = inhibition” value is 351%.

Take `COc1ccc(-n2ncc3c2CC(C)(C)CC3NC(=O)CCc2c(C)nn(C)c2C)cc1` (configuration not stated): the Potency was 10.4 µM (active).

On to `CCOC(=O)c1cc2c(n(-c3ccc(C)cc3)c1=O)CCCC2=O`, for which the “activity change, negative = inhibition” value is 26.5%.

As for `Cc1ccc(C)c(OCCC(=O)OCC(=O)N2CCN(c3ccccc3)CC2)c1`, the “activity change, negative = inhibition” value is -25.7%.

On to `COc1cc(NC(=O)NCC2CCN(Cc3ccc(C)cc3)CC2)cc(OC)c1OC`, for which the Potency was 10.4 µM (active).

On to `C/C(N)=C(/C#N)C(=O)COC(=O)C1=NN(c2ccccc2)C(=O)CC1`, for which the “activity change, negative = inhibition” value is 30%.

Consider `Cn1c(SCC(=O)OC2CCCCC2)nnc1-c1ccc(S(=O)(=O)N2CCCC2)cc1`, for which the Potency is 2.33 µM (active).

In the case of `Cc1ccc(S(=O)(=O)CC(=O)Nc2sc(C)c(C)c2C(N)=O)cc1`, the “activity change, negative = inhibition” value was 1.09%.

Regarding `CNC[C@H](CC1CCCCC1)NC[C@H](NCCC1CCCC1)[C@H](C)O`, the Potency is 11.7 µM (active).

With `Cc1ccc(C(=O)NNC(=O)c2ccc3c(c2)OCCO3)cc1`, the “activity change, negative = inhibition” value was 419%.

As to `Cc1ccc(C(=O)N2CCCC(c3ccccc3)=N2)cc1`, the “activity change, negative = inhibition” value was -22.4%.

Turning to `CCN(C(=O)COC(=O)CCOc1cccc(C)c1)c1c(N)n(Cc2ccccc2)c(=O)[nH]c1=O`, the “activity change, negative = inhibition” value is 25.4%.

On to `CC(C)Cn1c(CN(Cc2ccccc2)Cc2ccccc2)nc2c1c(=O)n(C)c(=O)n2C`, for which the “activity change, negative = inhibition” value is -10.2%.

With `O=C1CCC(C(=O)N2CCC(O)(c3ccccc3)CC2)CN1CCc1ccccc1` (configuration not stated), the “activity change, negative = inhibition” value is 31.1%.
